Values joined by “and” are separate entries in the source; they are usually repeats but may differ in a detail not shown here. Identical values can stand only once. Hit rate of the full screen: of about 5,500 compounds, about 2,000 (36%) were called active. Another 18% or so got no clear call; they are omitted. No stated cut-off is given here; in the data, active means normalized growth mostly below about 0.91 (no sharp cut-off); inconclusive means no clear call, values can overlap the other calls; inactive means mostly above about 0.92. The list shows a part of the results.
Assay: chemical genetic growth profiling, strain panel (AID 1159580);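 further: tested at 20 µM; growth read once vehicle control cultures reached saturation at 30 °C; 1 = growth at the plate median or of vehicle wells; lower values mean less growth of the strain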
Settings: S. cerevisiae deletion strains, growth OD

Measured: normalized growth

NC[C@H]1O[C@H](OC2[C@@H](N)C[C@@H](N)[C@H](O[C@H]3O[C@H](CO)[C@@H](O)[C@H](N)[C@H]3O)[C@H]2O)[C@H](O)[C@@H](O)[C@@H]1O (some centres undefined)
inactive: locus YAL013W, strain DEP1, hits give low values 0.997 | locus YAL021C, strain ccr4, hits give low values 0.993 | locus YAL026C, strain drs2, hits give low values 0.998 | locus YAL030W, strain snc1, hits give low values 1 | locus YBL061C, strain skt5, hits give low values 1.01 | locus YBR009C, strain hhf1, hits give low values 1.01 | locus YBR021W, strain FUR4, hits give low values 0.97 | locus YBR023C, strain chs3, hits give low values 0.983 | locus YBR171W, strain sec66, hits give low values 0.989 | locus YBR229C, strain ROT2, hits give low values 0.988 | locus YBR231C, strain swc5, hits give low values 0.998 | locus YBR279W, strain paf1, hits give low values 1.01 | locus YCL011C, strain gbp2, hits give low values 0.999 | locus YCL016C, strain dcc1, hits give low values 0.985 | locus YCL029C, strain bik1, hits give low values 0.985 | locus YCL061C, strain MRC1, hits give low values 0.99 | locus YCL069W, strain vba3, hits give low values 0.998 | locus YCR088W, strain abp1, hits give low values 0.994 | locus YDL005C, strain med2, hits give low values 0.994 | locus YDL035C, strain GPR1, hits give low values 1.02 | locus YDL040C, strain nat1, hits give low values 1 | locus YDL074C, strain BRE1, hits give low values 0.991 | locus YDL101C, strain DUN1, hits give low values 0.986 | locus YDL134C, strain PPH21, hits give low values 1.01 | locus YDL185W, strain tfp1, hits give low values 0.997 | locus YDL192W, strain arf1, hits give low values 0.98 | locus YDR001C, strain nth1, hits give low values 0.995 | locus YDR069C, strain doa4, hits give low values 1 | locus YDR101C, strain arx1, hits give low values 0.99 | locus YDR137W, strain rgp1, hits give low values 0.997 | locus YDR150W, strain NUM1, hits give low values 1 | locus YDR159W, strain sac3, hits give low values 1 | locus YDR162C, strain NBP2, hits give low values 1 | locus YDR195W, strain ref2 0.961 | locus YDR297W, strain sur2, hits give low values 0.998 | locus YDR318W, strain mcm21, hits give low values 0.978 | locus YDR334W, strain swr1, hits give low values 0.988 | locus YDR335W, strain msn5, hits give low values 1 | locus YDR388W, hits give low values 0.993 | locus YDR392W, strain spt3, hits give low values 0.935 | locus YDR502C, strain sam2, hits give low values 1.01 | locus YEL003W, strain gim4, hits give low values 1.01 | locus YEL037C, strain rad23, hits give low values 1.01 | locus YEL061C, strain CIN8 (second series), hits give low values 0.999 | locus YEL061C, strain CIN8, hits give low values 0.997 | locus YER015W, strain faa2, hits give low values 0.978 | locus YER016W, strain bim1, hits give low values 1.01 | locus YER110C, hits give low values 0.97 | locus YER111C, strain swi4, hits give low values 0.994 | locus YER155C, strain BEM2 (second series), hits give low values 0.993 | locus YER155C, strain BEM2, hits give low values 0.993 | locus YER167W, strain BCK2, hits give low values 0.989 | locus YFR010W, strain ubp6, hits give low values 1 | locus YGL078C, strain dbp3, hits give low values 0.973 | locus YGL086W, strain mad1, hits give low values 1 | locus YGL167C, strain pmr1, hits give low values 1.01 | locus YGL173C, strain kem1, hits give low values 0.996 | locus YGL227W, strain vid30, hits give low values 0.991 | locus YGL240W, strain doc1, hits give low values 0.99 | locus YGL248W, strain PDE1, hits give low values 0.984 | locus YGL253W, strain hxk2, hits give low values 1.01 | locus YGR135W, strain pre9, hits give low values 0.943 | locus YGR252W, strain gcn5, hits give low values 0.967 | locus YHR013C, strain ard1, hits give low values 0.982 | locus YHR027C, strain rpn1, hits give low values 1 | locus YHR030C, strain SLT2, hits give low values 0.991 | locus YHR079C, strain IRE1 (second series), hits give low values 0.982 | locus YHR079C, strain IRE1, hits give low values 0.993 | locus YHR094C, strain hxt1, hits give low values 0.975 | locus YHR129C, strain ARP1, hits give low values 0.994 | locus YHR142W, strain chs7, hits give low values 0.998 | locus YHR200W, strain rpn10, hits give low values 0.993 | locus YIL066C, strain RNR3, hits give low values 0.994 | locus YIL073C, strain SPO22, hits give low values 0.954 | locus YIL125W, strain kgd1, hits give low values 0.987 | locus YIR030C, strain dcg1, hits give low values 0.99 | locus YJL092W, strain hpr5, hits give low values 1 | locus YJL095W, strain BCK1 (second series), hits give low values 0.997 | locus YJL095W, strain BCK1, hits give low values 0.99 and 1.01 | locus YJL115W, strain asf1, hits give low values 0.997 | locus YJL129C, strain trk1, hits give low values 0.991 | locus YJL134W, strain LCB3, hits give low values 0.996 | locus YJL154C, strain vps35, hits give low values 0.992 | locus YJL164C, strain tpk1, hits give low values 0.991 | locus YJL166W, strain qcr8, hits give low values 0.99 | locus YJL168C, strain set2, hits give low values 0.978 | locus YJL187C, strain SWE1 (second series), hits give low values 0.984 | locus YJL187C, strain SWE1, hits give low values 0.997 | locus YJR043C, strain POL32, hits give low values 1.03

— PubChem BioAssay AID1159580 (chemical genetic matrix, 2015)
